PubChem BioAssay (NCATS)
Records with an inconclusive call do not appear. Calls of active or inactive are those of the source. Unless noted, calls follow the shape of the dose curve; as a rule, active = well fitted curve in the direction sought with a large enough effect; inconclusive = small, poorly fitted or top-dose-only effect, or another doubt; inactive = no such curve, though single readings can be large; an effect the other way counts as inactive or inconclusive.

Molecular target: Phospholipid hydroperoxide glutathione peroxidase GPX4 (Homo sapiens) (UniProt P36969)
Assay: Primary qHTS Assay for Inhibitors of Recombinant Selenoprotein Glutathione Peroxidase 4 (GPX4) (AID 1845192); also: nearly all actives have a fitted effect of over 65% in size; as to activity change, negative = inhibition: % is scaled to controls: 0 for no effect and ±100 for the full control effect
Settings: recombinant GPX4, GR-coupled NADPH fluorescence, 15 min; series mostly up to 50 µM; activity change, negative = inhibition: at the top concentration
Outline: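 NADPH consumption followed by fluorescence at 340/450 nm, t=0 and after 15 min at room temperature. Reaction started with cumene hydroperoxide (0.5 mM final) after 30 min compound–GPX4 preincubation; final 200 nM GPX4, 100 nM GR, 1 mM GSH, 0.5 mM NADPH.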

Chain of Phospholipid hydroperoxide glutathione peroxidase GPX4 (Homo sapiens) (P36969 whole entry, looked up): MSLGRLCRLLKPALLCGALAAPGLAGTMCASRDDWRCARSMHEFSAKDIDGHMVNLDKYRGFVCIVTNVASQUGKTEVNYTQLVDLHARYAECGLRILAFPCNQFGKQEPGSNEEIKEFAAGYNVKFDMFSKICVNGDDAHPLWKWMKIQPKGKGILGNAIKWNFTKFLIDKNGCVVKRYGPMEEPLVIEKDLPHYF

| SMILES | Potency | activity change, negative = inhibition | outcome |
| --- | --- | --- | --- |
| CC(=O)OCC(=O)[C@@]12N=C(C)O[C@@H]1C[C@H]1[C@@H]3CCC4=CC(=O)C=C[C@]4(C)[C@H]3[C@@H](O)C[C@@]12C | inactive | – | – |
| CN1C2CCC1CC(OC(=O)c1c[nH]c3ccccc13)C2 (stereo not drawn) | – | 1.22% (inactive) | – |
| Cc1ncc(CSSCc2cnc(C)c(O)c2CO)c(CO)c1O | – | -18.2% (inactive) | – |
| CC(C)COC(=O)OCN1C(=O)CN(CCN2CC(=O)N(COC(=O)OCC(C)C)C(=O)C2)CC1=O | – | -16.5% (inactive) | – |
| CN1CCC[C@@H]1c1cccnc1 | – | – | inactive |
| CC[C@H](C)C(=O)O[C@H]1CCC=C2C=C[C@H](C)[C@H](CC[C@@H]3C[C@@H](O)CC(=O)O3)[C@H]21 | inactive | – | – |
| C[C@]12C=CC(=O)C=C1CC[C@@H]1[C@@H]2[C@@H](O)C[C@@]2(C)[C@H]1CC[C@]2(O)C(=O)CO | inactive | – | – |
| CCN(CCCc1ccccc1)CCCc1ccccc1 | – | 2.41% (inactive) | – |
| CCN1CCN(c2cc3c(cc2F)c(=O)c(C(=O)O)cn3C2CC2)CC1 | – | 1.52% (inactive) | – |
| CNCCC=C1c2ccccc2CCc2ccccc21 | inactive | – | – |
| Cc1ccnc(NS(=O)(=O)c2ccc(N)cc2)n1 | – | – | inactive |
| C[N+]1(CCCCC[N+]2(C)CCCC2)CCCC1 | inactive | – | – |
| CC(=O)N(O)CCCCCNC(=O)CCC(=O)N(O)CCCCCNC(=O)CCC(=O)N(O)CCCCCN | inactive | – | – |
| CCCCCC=CCC=CCCCCCCCC(=O)OCC | – | -11.1% (inactive) | – |
| NC(=NCCCCCCN=C(N)/N=C(\N)Nc1ccc(Cl)cc1)/N=C(\N)Nc1ccc(Cl)cc1 | inactive | – | – |
| N[C@@H](Cc1cnc[nH]1)C(=O)O | – | -5.42% (inactive) | – |
| O=C1c2ccccc2C(=O)C1c1ccccc1 | – | 1.7% (inactive) | – |
| CN(C)CC/C=C1\c2ccccc2Sc2ccc(Cl)cc21 | – | – | inactive |
| COC(=O)C1=C(C)NC(C)=C(C(=O)O[C@@H]2CCCN(Cc3ccccc3)C2)[C@@H]1c1cccc([N+](=O)[O-])c1 | – | 1.78% (inactive) | – |
| CC(=O)Oc1ccc(C(c2ccc(OC(C)=O)cc2)c2ccccn2)cc1 | – | -19.1% (inactive) | – |
| COc1cccc2c1C(=O)c1c(O)c3c(c(O)c1C2=O)C[C@@](O)(C(=O)CO)C[C@@H]3O[C@H]1C[C@H](N)[C@H](O)[C@H](C)O1 | – | -6.7% (inactive) | – |
| NC(CO)(CO)CO | – | -6.52% (inactive) | – |
| Nc1ccn([C@@H]2O[C@H](CO)[C@@H](O)C2(F)F)c(=O)n1 | inactive | – | – |
| C1CCc2nnnn2CC1 | – | 4.1% (inactive) | – |
| COC1=CC(=O)C[C@@H](C)[C@]12Oc1c(Cl)c(OC)cc(OC)c1C2=O | – | -20% (inactive) | – |
| CC1(C)CCC(NC(=O)[C@@H](N)CCC(=O)O)CC1 | – | -0.563% (inactive) | – |
| CC(O)(P(=O)(O)O)P(=O)(O)O | – | – | inactive |
| c1ccc(CNCCNCc2ccccc2)cc1 | – | – | inactive |

Molecular target: Luciferin 4-monooxygenase (Photinus pyralis) (UniProt P08659)
Assay: Primary firefly luciferase (FLuc) qHTS assay for identification of artifact compounds. (AID 1845220); also: nearly all actives have a fitted effect of over 60% in size;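 as to activity change, negative = inhibition: plate controls were DMSO vehicle for no effect and no enzyme for full effect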
Settings: purified firefly luciferase, luminescence, 5 min; series mostly up to 54.1 µM; activity change, negative = inhibition: at the top concentration
Outline: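 Cell-free, 1536-well qHTS. Buffer pH 7.6 with 0.01% Tween-20 and 0.05% BSA; 10 uM D-luciferin, 10 uM ATP; 10 nM P. pyralis luciferase; luminescence after 5 min.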

| SMILES | outcome | activity change, negative = inhibition |
| --- | --- | --- |
| NC(=NCCCCCCN=C(N)/N=C(\N)Nc1ccc(Cl)cc1)/N=C(\N)Nc1ccc(Cl)cc1 | inactive | – |
| COC(=O)C1=C(C)NC(C)=C(C(=O)O[C@@H]2CCCN(Cc3ccccc3)C2)[C@@H]1c1cccc([N+](=O)[O-])c1 | – | -11.7% (inactive) |
| Nc1ccn([C@@H]2O[C@H](CO)[C@@H](O)C2(F)F)c(=O)n1 | – | -1.26% (inactive) |

System: not listed separately
Assay: Primary fluorescence-based thiol-reactive (MSTI) qHTS assay for identification of artifact compounds. (AID 1845221);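 also: thiol-reactive compounds lower the probe fluorescence signal; nearly all actives have a fitted effect of over 65% in size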
Settings: MSTI thiol-reactivity probe, 1 h; series mostly up to 53.8 µM; activity change, negative = thiol reactive: at the top concentration
Outline: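 Probe: MSTI 4 uM, PBS pH 7.4, 2% DMSO. Incubation 1 h, RT, light-protected. Readout fluorescence 525/598 nm.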

| SMILES | activity change, negative = thiol reactive |
| --- | --- |
| NC(=NCCCCCCN=C(N)/N=C(\N)Nc1ccc(Cl)cc1)/N=C(\N)Nc1ccc(Cl)cc1 | 250% (inactive) |
| COC(=O)C1=C(C)NC(C)=C(C(=O)O[C@@H]2CCCN(Cc3ccccc3)C2)[C@@H]1c1cccc([N+](=O)[O-])c1 | 128% (inactive) |
| Nc1ccn([C@@H]2O[C@H](CO)[C@@H](O)C2(F)F)c(=O)n1 | -16.7% (inactive) |

System: not listed separately
Assay: Primary redox qHTS assay for identification of artifact compounds. (AID 1845223);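 also: 0% = DMSO and 100% = reference compound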
Settings: Amplex Red/HRP redox cycling with DTT, fluorescence; series mostly up to 53.8 µM; redox activity (% of DA3003): at the top concentration
Outline: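 Redox-cycling detection via DTT (250 uM final) oxidation coupled to Amplex Red (25 uM)/HRP (250 mU/mL) in HBSS. 15 min preincubation plus 30 min after DTT, room temperature. Ex/Em 525/598 nm; 4-parameter Hill fit against DMSO and 10 uM DA3003.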

| SMILES | redox activity (% of DA3003) |
| --- | --- |
| NC(=NCCCCCCN=C(N)/N=C(\N)Nc1ccc(Cl)cc1)/N=C(\N)Nc1ccc(Cl)cc1 | 4.72% (inactive) |
| COC(=O)C1=C(C)NC(C)=C(C(=O)O[C@@H]2CCCN(Cc3ccccc3)C2)[C@@H]1c1cccc([N+](=O)[O-])c1 | 2.63% (inactive) |
| Nc1ccn([C@@H]2O[C@H](CO)[C@@H](O)C2(F)F)c(=O)n1 | -5.31% (inactive) |

System: not listed separately
Assay: qHTS drug screen for cell cycle checkpoint inhibitors in PARPi-resistant BRCA-mutant ovarian cancer cell lines. (AID 1963452; calls by dose curve)
Settings: PEO1/OlaR viability, CellTiter-Glo luminescence, 96 h; stronger effect = lower value
Outline: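 PEO1, PEO4 and PEO1/OlaR ovarian cancer cells, 600 per well, exposed 96 h at 37C to a dilution series. Viability read by CellTiter-Glo luminescence, normalized to DMSO and empty wells; activity summarized as Z-AUC.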

| SMILES | Z-AUC |
| --- | --- |
| CC(=O)OCC(=O)[C@@]12N=C(C)O[C@@H]1C[C@H]1[C@@H]3CCC4=CC(=O)C=C[C@]4(C)[C@H]3[C@@H](O)C[C@@]12C | 0.653 (inactive) |
| CC[C@H](C)C(=O)O[C@H]1CCC=C2C=C[C@H](C)[C@H](CC[C@@H]3C[C@@H](O)CC(=O)O3)[C@H]21 | 1.25 (inactive) |
| C[C@]12C=CC(=O)C=C1CC[C@@H]1[C@@H]2[C@@H](O)C[C@@]2(C)[C@H]1CC[C@]2(O)C(=O)CO | -0.821 (inactive) |
| CC(=O)N(O)CCCCCNC(=O)CCC(=O)N(O)CCCCCNC(=O)CCC(=O)N(O)CCCCCN | -0.069 (inactive) |
| COc1cccc2c1C(=O)c1c(O)c3c(c(O)c1C2=O)C[C@@](O)(C(=O)CO)C[C@@H]3O[C@H]1C[C@H](N)[C@H](O)[C@H](C)O1 | -0.906 (inactive) |

Same assay, conditions: PEO1/OlaR viability, CellTiter-Glo luminescence, 96 h; measured here: PEO1 parental Z-AUC; stronger effect = lower value

| SMILES | Z-AUC |
| --- | --- |
| CC(=O)OCC(=O)[C@@]12N=C(C)O[C@@H]1C[C@H]1[C@@H]3CCC4=CC(=O)C=C[C@]4(C)[C@H]3[C@@H](O)C[C@@]12C | 1.08 |
| CC[C@H](C)C(=O)O[C@H]1CCC=C2C=C[C@H](C)[C@H](CC[C@@H]3C[C@@H](O)CC(=O)O3)[C@H]21 | 1.13 |
| C[C@]12C=CC(=O)C=C1CC[C@@H]1[C@@H]2[C@@H](O)C[C@@]2(C)[C@H]1CC[C@]2(O)C(=O)CO | 0.0884 |
| CC(=O)N(O)CCCCCNC(=O)CCC(=O)N(O)CCCCCNC(=O)CCC(=O)N(O)CCCCCN | -0.402 |
| COc1cccc2c1C(=O)c1c(O)c3c(c(O)c1C2=O)C[C@@](O)(C(=O)CO)C[C@@H]3O[C@H]1C[C@H](N)[C@H](O)[C@H](C)O1 | -0.971 |
| Nc1ccn([C@@H]2O[C@H](CO)[C@@H](O)C2(F)F)c(=O)n1 | -3.27 |
